This is a sample that favours compounds with a hit; in the whole collection about 2.5% have one here.
Lassa entry inh – qHTS for Inhibitors of binding or entry into cells for Lassa Virus | Lassa virus pseudotype entry inhibition, cell reporter | Potency, µM (top dose mostly 37.9 µM), for the others: top-dose activity change, negative = inhibition, most hits filed as inhibitors | 300,000 tested, 1.2% active | AID 540256, 2011; calls by dose curve; tested in HEK293 cells; also: nearly all actives have a fitted effect of over 50% in size
MARV entry inh – qHTS for inhibitors of binding or entry into cells for Marburg Virus | Marburg virus pseudotyped entry inhibition, cell reporter | Potency, µM (top dose mostly 37.8 µM), inactives show top-dose activity change, negative = inhibition, most hits filed as inhibitors | 300,000 tested, 1.8% active; calls by dose curve; tested in HEK293 cells
Vaccinia mCherry – qHTS for Stage-Specific Inhibitors of Vaccinia Orthopoxvirus: mCherry Reporter Primary qHTS | Potency, µM (series often up to 36.5 µM), without a hit: at the highest dose activity change, negative = inhibition, actives largely listed as inhibitors | 310,000 tested, 0.63% active | AID 720579, 2013 | Vaccinia virus mCherry reporter infection, fluorescence; calls by dose curve; tested in A549 cells; also: nearly all actives have a fitted effect of over 35% in size
VACV Venus inh – qHTS for Stage-Specific Inhibitors of Vaccinia Orthopoxvirus: Venus Reporter Primary qHTS | AID 720580, 2013 | 330,000 tested, 0.46% active | Potency, µM (top dose mostly 36.5 µM), for inactives: at the highest dose activity change, negative = inhibition, actives largely listed as inhibitors | Vaccinia virus Venus reporter expression, fluorescence; calls by dose curve; tested in A549 cells; also: nearly all actives have a fitted effect of over 30% in size
Active calls of the source: *; i = inactive; ? = inconclusive; / = not tested or not shown; [ ] = remark or other dose. % is scaled to controls: 0 for no effect and ±100 for the full control effect; potency is read from the fitted curve at half-maximal effect.

SMILES | Lassa entry inh | MARV entry inh | Vaccinia mCherry | VACV Venus inh
CCN1C(=S)NC(c2cccs2)C(C(=O)OC)=C1C (stereo not given) | ? | 38.4%[14.2 µM] | / | /
O=C(COC(=O)c1ccccc1C(=O)c1ccc(Cl)c([N+](=O)[O-])c1)NC1CC1 | ? | ? | ? | 10µM*
C=CC(C)(C)c1c(O)c(CC=C(C)C)c(O)c2c(=O)c3ccc(O)c(O)c3oc12 | / | / | 8.91µM* | ?
COc1ccc(N2CCN(CCCNC(=O)c3ccc4nc(CCc5ccccc5)oc4c3)CC2)cc1 | 10µM* | / | ? | ?
CC(C)NC(=O)CN1CCN(C(=O)CCl)CC1 | 2.7% | -2.3%[46.1 µM] | 12.6µM* | 10µM*
O=C(COc1ccccc1C(=O)OCC(=O)Nc1cccc2ccccc12)Nc1ccc(Br)cc1 | / | / | -2.6% | -22.7%
CC(=O)NC(c1ccccc1)c1cc(Cl)c2cccnc2c1O (stereo not given) | ? | 12.6µM* | ? | ?
CC1CC(Nc2ccccc2)c2ccccc2N1C(=O)c1ccncc1 (stereo not given) | -24.2% | 10µM* | -7.6% | -13.2%
CC(C)CC(=O)NCCNC(=O)c1cc(OCC(F)(F)F)ccc1OCC(F)(F)F | -3.3% | 0.1% | / | -7.1%
O=C(C[n+]1cc(Br)cc(Br)c1)c1ccc2c(c1)CCCC2 | / | / | 28.0% | -13.6%
O=C(CCc1nnc2n(Cc3ccc(Cl)cc3)c(=O)c3ccccc3n12)NCCN1CCCC1 | ? | 10µM* | -8.0% | ?
CCOc1cc(/C=C2\CN(CC)C/C(=C\c3ccc(O)c(OCC)c3)C2=O)ccc1O | 5.01µM* | 4.47µM* | ? | -23.6%
O[C@H]1C[C@H](c2ccccc2)N(CC2CCCCC2)C[C@H]1n1cc(-c2ccc(F)cc2)nn1 | -34.9%[46.1 µM] | / | / | /
c1ccc(CCNc2c3c(nc4ncnn24)CCC3)cc1 | -45.5%[14.3 µM] | -13.8% | -26.7% | -24.5%
Cc1ccc(C(=O)NCc2ccc(N(C)C)cc2)cc1NC(=O)c1nsc2ccccc12 | 5.01µM* | / | -13.8% | -15.6%
CC(C)(C)Nc1nc(N2CCCC2)nc(N2CCCC2)n1 | ? | ? | / | -13.7%
O=C(c1cc(-c2ccc(Br)cc2)on1)N1CCOCC1 | 2.51µM* | ? | -19.5% | -16.1%
O=C(CN1CCOCC1)Nc1nc(-c2ccc3c(c2)CCN3S(=O)(=O)c2ccccc2)cs1 | ? | ? | ? | -19.1%
CN(C)CCCNS(=O)(=O)c1ccc(NC2CCCCCC2)c([N+](=O)[O-])c1 | -1.7%[46.1 µM] | ? | 8.91µM* | -19.5%
CCOc1cc2nc(-c3ccc(OC)c(OC)c3)nc(N3CCOCC3)c2cc1OC | ? | 2.51µM* | 11.2µM* | ?
Cc1cc(NCC2CCCCC2)nc2ccccc12 | / | 1µM* | ? | -18.8%
Cc1cc(N(CCCl)CCCl)ccc1C=NNC(=O)c1cccnc1 | ? | ? | -1.8% | -28.7%
CC(=O)Oc1ccc(-c2ccc(C(=O)Nc3cccc(S(=O)(=O)N4CCOCC4)c3)cc2)cc1 | ? | ? | 15.8µM* | ?
Cn1cc(-c2cnc3c(NC=O)cc(-c4cccc(C(F)(F)F)c4)cn23)cn1 | / | / | 10µM* | ?
CCOC(=O)N1CCN(c2ncnc3c2[nH]c2ccc(OC)cc23)CC1 | ? | 10µM* | ? | ?
SMILES | Lassa entry inh | MARV entry inh | Vaccinia mCherry | VACV Venus inh
Cc1ccccc1N1C(=O)C[C@@H](Sc2nnc(-c3ccccc3)o2)C1=O | / | 9.3% | / | /
CCCC1=C(C(=O)OCC)C(/C=C/c2ccccc2)n2ncnc2N1 (stereo not given) | -19.0% | 9.2µM* | / | /
COc1cc(=O)n2c(c1C(=O)N(C)Cc1ccsc1)CCN(Cc1c(C)nn(C)c1Cl)CC2 | / | / | -9.2% | -2.4%
Cc1nonc1CN(C)C(=O)C1CC12CCN(C(=O)/C=C/c1cccc(Cl)c1)CC2 (stereo not given) | / | / | -0.1% | -10.1%
COc1ccc(CN(C(=O)c2nsc(Cl)c2Cl)C(C(=O)NC2CCCC2)c2ccc(OC)cc2)cc1 (stereo not given) | 20.6µM* | ? | / | /
O=S(=O)(CCc1nnc(-c2ccccc2)o1)c1ccc2ccccc2c1 | 3.8% | -5.3% | / | 2.82µM*
CCN(CC)CCNC(=O)C12CC3CC(CC(C3)C1)C2 | -0.6% | 18.7% | -19.0% | -6.2%
Cc1cc2nccc(/C=C/c3ccc(N(C)C)cc3)c2cc1C | / | / | i | 0.8%
Cc1cccc2nc(-c3ccccn3)c(Nc3ccccc3)n12 | 11.2µM* | ? | ? | ?
CSc1cccc(NC(=S)N(CCN(C)C)C(C)c2ccccn2)c1 (stereo not given) | ? | 10µM* | -26.5% | ?
CCN1CCCC1CN(Cc1cc2ccc(C)c(C)c2[nH]c1=O)C(=O)Nc1ccccc1OC (stereo not given) | -0.7% | 17.8µM* | / | -7.2%
Cc1c(C(=O)NCCc2cccnc2)cnn1-c1ncc2c(n1)-c1ccccc1CC2 | / | / | ? | -25.2%
CCCCN(CC)CCCNC(=O)c1cn(CC)c2ccc(S(=O)(=O)N3CCc4ccccc4C3)cc2c1=O | ? | ? | ? | -20.0%
O=C(CNC(=O)c1ccccc1Br)N/N=C/c1ccco1 | -0.5% | ? | -12.8% | -3.0%
COc1ccc(-c2oc3ncnc(N)c3c2-c2ccc(NC(=O)Nc3cc(C(F)(F)F)ccc3F)cc2)cc1 | 11.2µM* | / | / | /
Cc1cc(C(=O)NCCCN2CCN(c3cc(Cl)ccc3C)CC2)n(-c2ccccc2)n1 | / | 6.5% | -22.9% | ?
Cc1cc(N/N=C/c2ccccc2Cl)nc(NCc2ccccc2)n1 | ? | ? | 12.6µM* | ?
Cc1ccc(/C=C(\C#N)C(=O)NCC2CCCO2)o1 (stereo not given) | 9.7% | 17.9% | / | /
CC(C)(C)c1ccc(/C=C/C(=O)Nc2ccc3c(c2)OCCO3)cc1 | 6.51µM* | -27.5% | / | /
Cc1cccc(-n2ncc3c(N4CCN(c5ccccc5)CC4)ncnc32)c1 | -46.5%[46.1 µM] | / | -10.2% | -7.3%
Cc1cccc(N2CCN(Cc3nc(-c4cccc(Cl)c4)oc3C)CC2)n1 | -21.3% | 7.08µM* | -8.5% | 11.8%
CCOC(=O)NC(=O)/C(C#N)=N\Nc1ccc(Cl)cc1 | 10.5% | 5.5%[46.1 µM] | / | -19.5%
Cc1ccc(C(=O)Nc2ccc3c(c2)CCC3)cc1 | 16.4µM* | ? | / | /

Compound activity (PubChem BioAssay)
